The whole screen tested about 5,500 compounds, of which about 2,000 (36%) were called active. Roughly 18% stayed inconclusive and do not appear here. No stated cut-off is given here; in the data, active means normalized growth mostly below about 0.91 (no sharp cut-off); inconclusive means no clear call, values can overlap the other calls; inactive means mostly above about 0.92. The list shows a part of the results.
Assay: chemical genetic growth profiling, strain panel (AID 1159580);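 further: tested at 20 µM; growth read once vehicle control cultures reached saturation at 30 °C; 1 = growth at the plate median or of vehicle wells; lower values mean less growth of the strain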
Conditions: growth OD

Measured: normalized growth

COc1cc([C@H]2Oc3cc([C@H]4Oc5cc(O)cc(O)c5C(=O)[C@@H]4O)ccc3O[C@@H]2CO)ccc1O
inactive: S. cerevisiae deletion strains, locus YJR075W, strain HOC1, active compounds read low 0.999 | S. cerevisiae deletion strains, locus YKL009W, strain mrt4, active compounds read low 0.984 | S. cerevisiae deletion strains, locus YKL068W, active compounds read low 0.981 | S. cerevisiae deletion strains, locus YKL085W, strain MDH1 (second series), active compounds read low 1.02 | S. cerevisiae deletion strains, locus YKL085W, strain MDH1, active compounds read low 1.02 | S. cerevisiae deletion strains, locus YKL160W, strain elf1, active compounds read low 1.01 | S. cerevisiae deletion strains, locus YKL190W, strain CNB1, active compounds read low 0.989 | S. cerevisiae deletion strains, locus YKR001C, strain vps1, active compounds read low 0.961 | S. cerevisiae deletion strains, locus YKR026C, strain gcn3, active compounds read low 1.01 | S. cerevisiae deletion strains, locus YKR091W, strain srl3, active compounds read low 1.01 | S. cerevisiae deletion strains, locus YLL001W, strain dnm1, active compounds read low 1.01 | S. cerevisiae deletion strains, locus YLL026W, active compounds read low 1.01 | S. cerevisiae deletion strains, locus YLL041C, strain sdh2, active compounds read low 1.01 | S. cerevisiae deletion strains, locus YLR027C, strain aat2, active compounds read low 1.02 | S. cerevisiae deletion strains, locus YLR039C, strain RIC1, active compounds read low 0.945 | S. cerevisiae deletion strains, locus YLR058C, strain SHM2, active compounds read low 0.998 | S. cerevisiae deletion strains, locus YLR102C, strain apc9, active compounds read low 0.979 | S. cerevisiae deletion strains, locus YLR113W, strain HOG1, active compounds read low 0.986 | S. cerevisiae deletion strains, locus YLR221C, strain rsa3, active compounds read low 0.988 | S. cerevisiae deletion strains, locus YLR258W, strain gsy2, active compounds read low 1 | S. cerevisiae deletion strains, locus YLR262C, strain YPT6 (second series), active compounds read low 1.03 | S. cerevisiae deletion strains, locus YLR262C, strain YPT6, active compounds read low 0.953 | S. cerevisiae deletion strains, locus YLR268W, strain sec22, active compounds read low 0.965 | S. cerevisiae deletion strains, locus YLR320W, strain mms22, active compounds read low 0.991 | S. cerevisiae deletion strains, locus YLR330W, strain CHS5, active compounds read low 1 | S. cerevisiae deletion strains, locus YLR342W, strain FKS1 (second series), active compounds read low 1.01 | S. cerevisiae deletion strains, locus YLR342W, strain FKS1, active compounds read low 1.01 | S. cerevisiae deletion strains, locus YLR357W, strain rsc2, active compounds read low 1.03 | S. cerevisiae deletion strains, locus YLR370C, strain arc18, active compounds read low 1 | S. cerevisiae deletion strains, locus YLR371W, strain rom2, active compounds read low 0.971 | S. cerevisiae deletion strains, locus YLR384C, strain iki3, active compounds read low 1.02 | S. cerevisiae deletion strains, locus YLR418C, strain cdc73, active compounds read low 0.978 | S. cerevisiae deletion strains, locus YML016C, strain PPZ1, active compounds read low 1.01 | S. cerevisiae deletion strains, locus YML032C, strain rad52, active compounds read low 0.945 | S. cerevisiae deletion strains, locus YML120C, strain ndi1, active compounds read low 1.01 | S. cerevisiae deletion strains, locus YML124C, strain tub3, active compounds read low 0.986 | S. cerevisiae deletion strains, locus YMR058W, strain fet3, active compounds read low 0.998 | S. cerevisiae deletion strains, locus YMR078C, strain ctf18, active compounds read low 0.979 | S. cerevisiae deletion strains, locus YMR125W, strain sto1, active compounds read low 1.03 | S. cerevisiae deletion strains, locus YMR129W, active compounds read low 1.01 | S. cerevisiae deletion strains, locus YMR205C, strain PFK2, active compounds read low 1.01 | S. cerevisiae deletion strains, locus YMR223W, strain ubp8, active compounds read low 0.958 | S. cerevisiae deletion strains, locus YMR231W, strain pep5, active compounds read low 1.01 | S. cerevisiae deletion strains, locus YMR263W, strain SAP30, active compounds read low 0.998 | S. cerevisiae deletion strains, locus YMR307W, strain GAS1, active compounds read low 0.905 | S. cerevisiae deletion strains, locus YNL067W, strain RPL9B, active compounds read low 0.994 | S. cerevisiae deletion strains, locus YNL071W, strain lat1, active compounds read low 0.995 | S. cerevisiae deletion strains, locus YNL128W, strain TEP1, active compounds read low 0.993 | S. cerevisiae deletion strains, locus YNL153C, strain GIM3, active compounds read low 1 | S. cerevisiae deletion strains, locus YNL183C, strain NPR1, active compounds read low 0.932 | S. cerevisiae deletion strains, locus YNL209W, strain ssb2, active compounds read low 1.01 | S. cerevisiae deletion strains, locus YNL233W, strain BNI4, active compounds read low 0.997 | S. cerevisiae deletion strains, locus YNL248C, strain rpa49, active compounds read low 1.01 | S. cerevisiae deletion strains, locus YNL250W, strain rad50, active compounds read low 0.975 | S. cerevisiae deletion strains, locus YNL271C, strain bni1, active compounds read low 0.969 | S. cerevisiae deletion strains, locus YNL298W, strain CLA4, active compounds read low 0.965 | S. cerevisiae deletion strains, locus YNL307C, strain MCK1, active compounds read low 0.969 | S. cerevisiae deletion strains, locus YNL322C, strain KRE1 (second series), active compounds read low 1.01 | S. cerevisiae deletion strains, locus YNL322C, strain KRE1, active compounds read low 0.993 | S. cerevisiae deletion strains, locus YNR049C, strain mso1, active compounds read low 1.01 | S. cerevisiae deletion strains, locus YNR052C, strain pop2, active compounds read low 0.979 | S. cerevisiae deletion strains, locus YOL006C, strain TOP1, active compounds read low 0.969 | S. cerevisiae deletion strains, locus YOL012C, strain htz1 0.746 | S. cerevisiae deletion strains, locus YOL147C, strain pex11, active compounds read low 0.973 | S. cerevisiae deletion strains, locus YOR001W, strain rrp6, active compounds read low 1.01 | S. cerevisiae deletion strains, locus YOR061W, strain CKA2, active compounds read low 1 | S. cerevisiae deletion strains, locus YOR069W, strain VPS5, active compounds read low 1.01 | S. cerevisiae deletion strains, locus YOR070C, strain gyp1, active compounds read low 1.01 | S. cerevisiae deletion strains, locus YOR080W, strain dia2, active compounds read low 1.02 | S. cerevisiae deletion strains, locus YOR083W, strain WHI5, active compounds read low 1.01 | S. cerevisiae deletion strains, locus YOR106W, strain vam3, active compounds read low 1.01 | S. cerevisiae deletion strains, locus YOR136W, strain idh2, active compounds read low 0.973 | S. cerevisiae deletion strains, locus YOR144C, strain elg1, active compounds read low 0.96 | S. cerevisiae deletion strains, locus YOR184W, strain ser1, active compounds read low 0.947 | S. cerevisiae deletion strains, locus YOR231W, strain MKK1, active compounds read low 1.02 | S. cerevisiae deletion strains, locus YOR265W, strain rbl2, active compounds read low 1.01 | S. cerevisiae deletion strains, locus YOR270C, strain vph1, active compounds read low 0.961 | S. cerevisiae deletion strains, locus YOR290C, strain snf2, active compounds read low 0.996 | S. cerevisiae deletion strains, locus YOR316C, strain cot1, active compounds read low 0.985 | S. cerevisiae deletion strains, locus YPL051W, strain arl3, active compounds read low 1 | S. cerevisiae deletion strains, locus YPL055C, strain LGE1, active compounds read low 0.995 | S. cerevisiae deletion strains, locus YPL078C, strain atp4, active compounds read low 1.02 | S. cerevisiae deletion strains, locus YPL106C, strain sse1, active compounds read low 0.994 | S. cerevisiae deletion strains, locus YPL240C, strain hsp82, active compounds read low 1.01 | S. cerevisiae deletion strains, locus YPL241C, strain CIN2, active compounds read low 0.975 | S. cerevisiae deletion strains, locus YPL256C, strain CLN2, active compounds read low 1.01 | S. cerevisiae deletion strains, locus YPR119W, strain clb2, active compounds read low 0.993 | S. cerevisiae deletion strains, locus YPR141C, strain kar3, active compounds read low 0.985 | S. cerevisiae deletion strains, locus YPR163C, strain tif3, active compounds read low 0.973 | S. cerevisiae deletion strains, locus YPR167C, strain met16, active compounds read low 0.996 | S. cerevisiae deletion strains, strain wtn01, active compounds read low 0.987 | S. cerevisiae strains, strain wild type, active compounds read low 1

Source: PubChem BioAssay AID1159580 (chemical genetic matrix, 2015)
